Values joined by “and” are separate entries in the source; they are usually repeats but may differ in a detail not shown here. Equal values may be shown once. For part of these data: Measured potencies and affinities stand elsewhere. Where a structure was tested more than once in an assay, its records may differ in their call. Active and inactive are the calls of the source. Unless noted, the rule behind the calls is not given here.
Legend:
[1] = polyglutamine-triggered caspase-3 activation inhibitors, cell-based (AID 1583); details: polyglutamine-induced caspase-3 activation, cell assay; stronger effect = higher value;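 tested at 10 µM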
[2] = suppressors of polyQ aggregation in yeast, 75Q-TubU reporter (AID 1593); details: Yeast 75Q polyglutamine aggregation reporter
[3] = rescue of polyQ-huntingtin neuronal dysfunction in worms, whole organism, C. elegans mechanosensory neurons, N-terminal huntingtin (AID 1599); details: touch response, stronger effect = higher value
[4] = inhibitors of mitochondrial cytochrome c release, biochemical, purified mitochondria (AID 1603); details: stronger effect = lower value;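 note: mouse liver mitochondria challenged with calcium chloride; signal normalized to the plate average as 100%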
[5] = inhibitors of polyQ protein aggregation (AID 1604); details: polyglutamine-induced protein aggregation inhibition assay; stronger effect = higher value; tested at 2.5 µM
[6] = enhancers of glutamate uptake in motor neurons, MN-1 cell line (AID 1612); details: MN-1 motor neuron cells, stronger effect = higher value;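 note: tested at 1 µM final; 0% = mean of DMSO vehicle wells on each plate; positive means more glutamate uptake than control and negative means less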
[7] = suppressors of polyglutamine aggregation in yeast, 75Q-TubH (AID 1616); details: S. cerevisiae 75Q-TubH polyglutamine aggregation suppression; stronger effect = higher value
[8] = hESC survival regulators, cell-based (AID 493140); details: human embryonic stem cell survival screen; stronger effect = higher value;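 note: cells exposed to compounds for four days before counting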
[9] = Cy5 fluorescence interference with SSB-bound oligo, artefact control for HCV NS3 helicase inhibitor project, biochemical, NIH Clinical Collection, E. coli SSB (AID 743268)
[10] = tested on: Hepatitis C virus NS3 helicase; experiment: HCV NS3 helicase inhibitors, primary screen, biochemical, fluorescence polarization, NIH Clinical Collection (AID 743270); details: NS3 helicase binding to Cy5-dT15 DNA, stronger effect = higher value, concentration not given here
[11] = target: Single-stranded DNA-binding protein (Escherichia coli (strain K12)) (UniProt P0AGE0); experiment: E. coli SSB displacement from DNA, counter-screen for HCV NS3 helicase inhibitor project, biochemical, fluorescence polarization, NIH Clinical Collection (AID 743271; in the data active = inhibition above about 28%); details: stronger effect = higher value, concentration not given here
[12] = fluorescence interference in NS3h assay format, artefact control for HCV NS3 helicase inhibitor project, biochemical, NIH Clinical Collection (AID 743272); details: fluorescence interference counterscreen, stronger effect = lower value;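 note: HCV NS3 helicase with a Cy5 labelled single stranded DNA probe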
[13] = modulation of C. elegans fzo-1 (AID 1259413);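 note: fzo-1 mutant C. elegans worms in liquid wells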; details: C. elegans fzo-1 modulator screen, mean read-out; stronger effect = higher value
[14] = target: NAD(+) hydrolase SARM1 (Homo sapiens) (UniProt Q6SZW1); experiment: SARM1 TIR NADase inhibitors, cell lysate, NAD-Glo luminescence (AID 1508614;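 active = compound whose remaining NAD level is above about 45 nM, limit read from the data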;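 note: higher remaining NAD means stronger inhibition of SARM1 NADase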); details: SAM-TIR HEK293T lysate NADase, at 1 µM, stronger effect = higher value
[15] = target: Mitogen-activated protein kinase 7 (Homo sapiens) (UniProt Q13164); experiment: ERK5 transactivation activators in reporter cells, primary screen, cell-based, HTS (AID 1508626;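 active = luciferase signal above three times the same-plate solvent-only control wells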;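 note: luciferase driven by Gal4-ERK5 fusion binding five Gal4 sites before minimal TATA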); details: HeLa Gal4-ERK5 transactivation, 18 h, at 5 µM, stronger effect = higher value
[16] = viability rescue of complex I mutant cybrids, primary screen, cell-based, galactose medium, ATP luminescence (AID 1645843;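 active = z-score of at least 1.8 in each of two replicates, scored against plate mean and spread of sample wells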;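 note: positive z means more ATP and so rescue of galactose-driven cybrid death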); details: complex I mutant cybrid cells, 72 h, stronger effect = higher value
[17] = ICB984 medulloblastoma cell growth inhibition, synergistic combos for chromothripsis tumors, cisplatin or BGB combos (AID 1671451); details: ICB984 medulloblastoma cells, drug combinations, stronger effect = higher value;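 note: cells exposed for 96 hours before readout; 0% = vehicle DMSO and 100% = killing by high DMSO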
R275C/beta2Delta = experiment: modulators of BK channel variants, profiling panel, selectivity assay, cell-based, U2OS BacMam, thallium flux, beta subunits (AID 1259406;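 active = thallium flux through the channel raised or lowered by more than 3 SD from vehicle-only wells, actives on both sides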;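 note: initial slope of Thallos dye fluorescence rise after thallium is added; log ratio against the mean of 0.3% DMSO vehicle wells on the same plate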); details: at 30 µM
R275C/beta4 = experiment: as above; details: at 30 µM
R275C/Slo1WT/beta2 = experiment: as above; details: at 30 µM

NAD(+) hydrolase SARM1 (Homo sapiens), sequence (Q6SZW1 whole entry, looked up, the tested form may be a part): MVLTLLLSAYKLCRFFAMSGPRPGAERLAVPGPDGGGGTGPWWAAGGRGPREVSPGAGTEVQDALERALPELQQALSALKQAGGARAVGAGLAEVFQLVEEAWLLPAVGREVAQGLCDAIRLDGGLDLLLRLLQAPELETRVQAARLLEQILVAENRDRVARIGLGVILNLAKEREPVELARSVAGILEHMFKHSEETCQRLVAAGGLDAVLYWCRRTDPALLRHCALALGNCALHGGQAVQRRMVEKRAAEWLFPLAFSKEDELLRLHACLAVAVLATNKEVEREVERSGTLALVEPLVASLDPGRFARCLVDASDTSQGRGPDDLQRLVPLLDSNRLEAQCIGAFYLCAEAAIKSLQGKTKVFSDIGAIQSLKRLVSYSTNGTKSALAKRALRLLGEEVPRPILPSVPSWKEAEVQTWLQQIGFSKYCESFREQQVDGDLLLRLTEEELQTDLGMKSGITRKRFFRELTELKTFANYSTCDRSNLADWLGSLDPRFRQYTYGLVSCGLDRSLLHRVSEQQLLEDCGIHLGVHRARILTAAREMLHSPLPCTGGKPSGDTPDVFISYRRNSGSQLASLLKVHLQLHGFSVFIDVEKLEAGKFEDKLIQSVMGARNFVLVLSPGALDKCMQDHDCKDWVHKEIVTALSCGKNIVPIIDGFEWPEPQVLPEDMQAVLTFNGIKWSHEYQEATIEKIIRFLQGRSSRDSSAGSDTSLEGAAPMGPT
Mitogen-activated protein kinase 7 (Homo sapiens), sequence (Q13164 whole entry, looked up, the tested form may be a part): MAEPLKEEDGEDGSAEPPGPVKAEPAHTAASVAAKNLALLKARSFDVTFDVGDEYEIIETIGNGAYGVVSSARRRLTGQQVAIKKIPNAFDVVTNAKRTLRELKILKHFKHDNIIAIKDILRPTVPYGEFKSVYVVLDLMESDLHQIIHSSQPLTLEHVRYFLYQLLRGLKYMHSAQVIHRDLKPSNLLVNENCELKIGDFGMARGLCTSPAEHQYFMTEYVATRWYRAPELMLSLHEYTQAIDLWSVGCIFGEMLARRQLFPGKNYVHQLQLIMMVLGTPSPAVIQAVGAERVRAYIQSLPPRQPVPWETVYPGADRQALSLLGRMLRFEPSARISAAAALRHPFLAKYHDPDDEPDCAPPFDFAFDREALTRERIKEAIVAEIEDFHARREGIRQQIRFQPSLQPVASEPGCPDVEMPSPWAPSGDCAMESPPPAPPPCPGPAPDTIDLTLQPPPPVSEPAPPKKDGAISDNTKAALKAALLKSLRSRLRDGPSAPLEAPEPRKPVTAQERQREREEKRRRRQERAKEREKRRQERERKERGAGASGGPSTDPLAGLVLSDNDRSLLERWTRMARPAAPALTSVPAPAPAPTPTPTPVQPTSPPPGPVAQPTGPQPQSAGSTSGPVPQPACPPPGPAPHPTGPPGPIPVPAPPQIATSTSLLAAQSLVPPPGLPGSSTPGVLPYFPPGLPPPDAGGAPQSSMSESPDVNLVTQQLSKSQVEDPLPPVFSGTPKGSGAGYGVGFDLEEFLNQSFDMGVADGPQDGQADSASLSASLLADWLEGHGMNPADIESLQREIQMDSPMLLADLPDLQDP

## O=C1c2c(O)ccc(O)c2C(=O)c2c(NCCNCCO)ccc(NCCNCCO)c21
[1]
  inhibition: 63.3%
[2]
  score: -2.9
[3]
  rescue above control: 0
[4]
  cytochrome c release ratio: 3.49
[5]
  inhibition of aggregation: 52.2%
[6]
  glutamate uptake change: -30.1%
[7]
  aggregation suppression score: -1.69
[8]
  survival: 0.583 (inactive)
[9]
  fluorescence ratio: 0.74 (active)
[10]
  inhibition: 128% (active)
[11]
  inhibition: 121% (active)
[12]
  fluorescence ratio: 0.92 (inactive)
[13]
  mean signal: 214 (inactive)
[14]
  remaining NAD: 10 nM (inactive)
[15]
  luciferase signal: 20 AU (inactive)
[16]
  z-score: -1.29 (inactive) and -1.52 (inactive) and -2.29 (inactive)
[17]; BGB IC20 combo, at 0.005 µM
  inhibition: 17.1%
[17]; BGB IC40 combo, at 0.005 µM
  inhibition: 14.7%
[17]; BGB IC40 combo, at 0.05 µM
  inhibition: 101%
[17]; at 0.5 µM
  inhibition: -30% (inactive)
[17]; cisplatin combo, at 0.05 µM
  inhibition: 101%
[17]; cisplatin combo, at 0.5 µM
  inhibition: -40.5%
[17]; cisplatin combo, at 5 µM
  inhibition: -32.5%
[17]; measured here: 5 uM single agent, at 5 µM
  inhibition: -34.5%
R275C/beta2Delta
  log fold change Tl+ flux: -0.0164 (inactive)
R275C/beta4
  log fold change Tl+ flux: -0.0611 (inactive)
R275C/Slo1WT/beta2
  log fold change Tl+ flux: -0.0613 (inactive)

## NS(=O)(=O)c1cc2c(cc1Cl)NCNS2(=O)=O
[1]
  inhibition: -3.39%
[2]
  score: 1.21
[3]
  rescue above control: 7.5
[4]
  cytochrome c release ratio: 1.08
[5]
  inhibition of aggregation: 3.17%
[6]
  glutamate uptake change: 8.53%
[7]
  aggregation suppression score: 0.805
[8]
  survival: 7.5 (inactive)
[9]
  fluorescence ratio: 0.125 (active)
[10]
  inhibition: -5% (inactive)
[11]
  inhibition: -3.53% (inactive)
[12]
  fluorescence ratio: 1 (inactive)
[13]
  mean signal: 233 (inactive)
[14]
  remaining NAD: 10 nM (inactive)
[15]
  luciferase signal: 96 AU (inactive)
[16]
  z-score: 0.29 (inactive) and 0.995 (inactive)
R275C/beta2Delta
  log fold change Tl+ flux: -0.0287 (inactive)
R275C/beta4
  log fold change Tl+ flux: 0.00368 (inactive)
R275C/Slo1WT/beta2
  log fold change Tl+ flux: 0.0144 (inactive)

## COCCOC(=O)C1=C(C)NC(C)=C(C(=O)OC(C)C)C1c1cccc([N+](=O)[O-])c1 (stereo not given)
[8]
  survival: 3 (inactive)
[9]
  fluorescence ratio: 0.87 (inactive)
[10]
  inhibition: 6.77% (inactive)
[11]
  inhibition: 15.3% (inactive)
[12]
  fluorescence ratio: 0.92 (inactive)
[13]
  mean signal: 225 (inactive)
[14]
  remaining NAD: 10 nM (inactive)
[15]
  luciferase signal: 48 AU (inactive)
R275C/beta2Delta
  log fold change Tl+ flux: -0.0566 (inactive)
R275C/beta4
  log fold change Tl+ flux: -0.0265 (inactive)
R275C/Slo1WT/beta2
  log fold change Tl+ flux: -0.0323 (inactive)

## COc1ccc(Cl)cc1C(=O)NCCc1ccc(S(=O)(=O)NC(=O)NC2CCCCC2)cc1
[1]
  inhibition: 0.35%
[2]
  score: -0.18
[4]
  cytochrome c release ratio: 1.09
[5]
  inhibition of aggregation: 45%
[6]
  glutamate uptake change: 34.4%
[7]
  aggregation suppression score: 1.07
[8]
  survival: 5.42 (inactive)
[9]
  fluorescence ratio: 0.97 (inactive)
[10]
  inhibition: -2.27% (inactive)
[11]
  inhibition: 1.05% (inactive)
[12]
  fluorescence ratio: 0.97 (inactive)
[13]
  mean signal: 242 (inactive)
[14]
  remaining NAD: 10 nM (inactive)
[15]
  luciferase signal: 52 AU (inactive)
R275C/beta2Delta
  log fold change Tl+ flux: 0.0874 (inactive)
R275C/beta4
  log fold change Tl+ flux: 0.162 (active)
R275C/Slo1WT/beta2
  log fold change Tl+ flux: 0.00644 (inactive)

## CC(C)C(=O)Nc1ccc([N+](=O)[O-])c(C(F)(F)F)c1
[1]
  inhibition: 28.6%
[2]
  score: 0.95
[3]
  rescue above control: 0
[4]
  cytochrome c release ratio: 0.83
[5]
  inhibition of aggregation: 22.5%
[6]
  glutamate uptake change: -7.31%
[7]
  aggregation suppression score: 0.664
[8]
  survival: 18.4 (inactive)
[9]
  fluorescence ratio: 0.94 (inactive)
[10]
  inhibition: -1.36% (inactive)
[11]
  inhibition: 2.57% (inactive)
[12]
  fluorescence ratio: 0.88 (inactive)
[13]
  mean signal: 187 (inactive)
[14]
  remaining NAD: 10 nM (inactive)
[15]
  luciferase signal: 76 AU (inactive)
[16]
  z-score: -0.565 (inactive) and -0.735 (inactive) and -1.1 (inactive)
R275C/beta2Delta
  log fold change Tl+ flux: 0.0539 (inactive)
R275C/beta4
  log fold change Tl+ flux: -0.0876 (inactive)
R275C/Slo1WT/beta2
  log fold change Tl+ flux: -0.0286 (inactive)

## CN=C(NC#N)NCCSCc1nc[nH]c1C
[1]
  inhibition: 15.1%
[2]
  score: 1.08
[3]
  rescue above control: -9.17
[4]
  cytochrome c release ratio: 1.04
[5]
  inhibition of aggregation: 58.9%
[6]
  glutamate uptake change: -5.55%
[7]
  aggregation suppression score: 1.05
[9]
  fluorescence ratio: 0.98 (inactive)
[10]
  inhibition: -3.18% (inactive)
[11]
  inhibition: -2% (inactive)
[12]
  fluorescence ratio: 0.94 (inactive)
[13]
  mean signal: 239 (inactive)
[14]
  remaining NAD: 10 nM (inactive)
[15]
  luciferase signal: 44 AU (inactive)
R275C/beta2Delta
  log fold change Tl+ flux: 0.00462 (inactive)
R275C/beta4
  log fold change Tl+ flux: 0.0223 (inactive)
R275C/Slo1WT/beta2
  log fold change Tl+ flux: 0.0339 (inactive)

## CCCCNc1cc(C(=O)O)cc(S(N)(=O)=O)c1Oc1ccccc1
[1]
  inhibition: 4.16%
[2]
  score: 1.19
[3]
  rescue above control: -11.4
[4]
  cytochrome c release ratio: 1.53
[5]
  inhibition of aggregation: 71.8%
[6]
  glutamate uptake change: -4.68%
[7]
  aggregation suppression score: 1.32
[8]
  survival: 12.6 (inactive)
[9]
  fluorescence ratio: 1.02 (inactive)
[10]
  inhibition: -5.91% (inactive)
[11]
  inhibition: -2.76% (inactive)
[12]
  fluorescence ratio: 0.97 (inactive)
[13]
  mean signal: 228 (inactive)
[14]
  remaining NAD: 10 nM (inactive)
[15]
  luciferase signal: 32 AU (inactive)
[16]
  z-score: 0.145 (inactive) and 0.39 (inactive) and 0.32 (inactive)
R275C/beta2Delta
  log fold change Tl+ flux: -0.0196 (inactive)
R275C/beta4
  log fold change Tl+ flux: 0.0225 (inactive)
R275C/Slo1WT/beta2
  log fold change Tl+ flux: 0.0333 (inactive)

## NCCc1ccc(O)c(O)c1
[1]
  inhibition: 12.5%
[2]
  score: 1.44
[3]
  rescue above control: 0.54
[4]
  cytochrome c release ratio: 0.92
[5]
  inhibition of aggregation: 81.4%
[6]
  glutamate uptake change: 17.9%
[7]
  aggregation suppression score: 1.6
[9]
  fluorescence ratio: 0.93 (inactive)
[10]
  inhibition: -5.91% (inactive)
[11]
  inhibition: -2% (inactive)
[12]
  fluorescence ratio: 0.96 (inactive)
[13]
  mean signal: 263 (inactive)
[14]
  remaining NAD: 10 nM (inactive)
[15]
  luciferase signal: 44 AU (inactive) and 204 AU (active)
[16]
  z-score: -1.03 (inactive) and -1.31 (inactive)
R275C/beta2Delta
  log fold change Tl+ flux: 0.0238 (inactive)
R275C/beta4
  log fold change Tl+ flux: 0.0461 (inactive)
R275C/Slo1WT/beta2
  log fold change Tl+ flux: 0.00323 (inactive)

## CC(=O)CC(c1ccccc1)c1c(O)c2ccccc2oc1=O (stereo not given)
[1]
  inhibition: 17%
[2]
  score: 0.72
[3]
  rescue above control: -6.3
[4]
  cytochrome c release ratio: 1.4
[5]
  inhibition of aggregation: 68.5%
[6]
  glutamate uptake change: -2.55%
[7]
  aggregation suppression score: 0.635
[9]
  fluorescence ratio: 1 (inactive)
[10]
  inhibition: -2.27% (inactive)
[11]
  inhibition: -3.53% (inactive)
[12]
  fluorescence ratio: 0.99 (inactive)
[13]
  mean signal: 249 (inactive)
[14]
  remaining NAD: 10 nM (inactive)
[15]
  luciferase signal: 136 AU (inactive)
[16]
  z-score: 2.31 (active)
R275C/beta2Delta
  log fold change Tl+ flux: 0.0436 (inactive)
R275C/beta4
  log fold change Tl+ flux: -0.00201 (inactive)
R275C/Slo1WT/beta2
  log fold change Tl+ flux: 0.0306 (inactive)
